High-throughput results (PubChem BioAssay)
A647 autofl: compound fluoresces in the A647 spectral region; Compound fluorescence, A647 channel (570/671 nm), Tris buffer; max dye-equivalent concentration, M; 59,000 tested, under 10 active; AID 592
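Buffer was dispensed, compounds and Alexa 647 standards were pin-transferred, and plates sat 15 min at room temperature. Intensity at 570/671 nm was then converted to dye-equivalent concentration using the plate's A647 standard curve.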
A488 autofl: compound fluoresces in the A488 spectral region. compound autofluorescence, A488 spectral region, dye equivalency; Compound Type: qHTS ECL - MLSMR. max dye equivalency, M. 59,000 tested, 0.1% active
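Intrinsic compound fluorescence is measured in 100 mM Tris buffer at pH 8.0 following 15 min incubation at room temperature. Intensities at 480 nm excitation/540 nm emission are calibrated to an on-plate A488 concentration series, giving dye-equivalent concentrations.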
Fluorescein autfl: compound autofluorescence in fluorescein spectral region; Compound autofluorescence, 480/540 nm, fluorescein-equivalent; active compounds read high; max fluorescein-equivalent concentration, M; 59,000 tested, 0.91% active; AID 593; in the data active means max fluorescein-equivalent concentration above about 10 nM; inconclusive means between about 1.1 nM and that limit
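Spectral profiling of library compounds in the fluorescein window (480 nm excitation, 540 nm emission) after 15 min at room temperature in pH 8.0 Tris (100 mM). Values are dye-equivalent concentrations.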
Texas Red fluor: compounds fluorescent in Texas Red spectral region; Compound fluorescence, Texas Red channel, 547/618 nm; active compounds read high; max dye-equivalent concentration, M; 59,000 tested, 0.06% active; in the data active means max dye-equivalent concentration above about 10 nM; inconclusive means between about 1.1 nM and that limit
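Compound titrations in 100 mM Tris pH 8.0 were incubated 15 min at room temperature and read at 547 nm excitation / 618 nm emission. Texas Red six-point standard curve on each plate converted fluorescence to dye-equivalent concentration.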
Resorufin fluor: compound fluoresces in the resorufin spectral region; Compound fluorescence, resorufin region 547/598 nm, buffer; active compounds read high; max dye-equivalent concentration, M; 59,000 tested, 0.04% active; AID 588
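Read-out: intrinsic compound fluorescence at ex 547/em 598 nm after 15 min at RT in pH 8.0 Tris (100 mM). Values expressed as resorufin-equivalent concentration from per-plate standard series.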
Rhodamine fluor: compound autofluorescence in rhodamine spectral region | AID 594 | max dye-equivalent concentration, M | 59,000 tested, 0.05% active | Rhodamine-region fluorescence, 547/598 nm, Tris buffer; active compounds read high; in the data active means max dye-equivalent concentration above about 11 nM; inconclusive means between about 1.1 nM and that limit
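Compounds in 100 mM Tris buffer, pH 8.0, were incubated 15 min at room temperature, then read at 547 nm excitation and 598 nm emission. Fluorescence was normalized against a per-plate six-point rhodamine standard curve as dye-equivalent concentration.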
Numbers stand for hits; 0 = inactive; ? = inconclusive. The list is not random: actives were taken first. Their share in the collection is about 0.95%. Unless noted, how the calls were made is not given here.

SMILES	A647 autofl	A488 autofl	Fluorescein autfl	Texas Red fluor	Resorufin fluor	Rhodamine fluor
CC(C)(C)c1cc(/C=C(\C#N)C(N)=S)cc(C(C)(C)C)c1O	0	0	2.76e-08M	0	0	0
CC(C)(C)OC(=O)[C@H]([C@@H]1N[C@@H](C(=O)O)C(C)(C)S1)N1C(=O)c2ccccc2C1=O	0	0	0	0	0	0
C[n+]1cc2c3c(ccc2c2ccc4cc5c(cc4c21)OCO5)OCO3	0	?	2.96e-08M	0	0	?
O=C(O)CCSC1=NCCN1	0	0	?	0	0	0
Nc1ncnc2c1ncn2[C@@H]1O[C@@H](COP(=O)(O)OP(=O)(O)OP(=O)(O)OP(=O)(O)OC[C@@H]2O[C@@H](n3cnc4c(N)ncnc43)[C@@H](O)[C@H]2O)[C@H](O)[C@@H]1O	0	0	0	0	0	0
O=C(c1csnn1)N1CCC2(CC1)CCN(c1ccccc1)CC2	0	0	0	0	0	0
Cc1ccc2[nH]c3c(c2c1)CN(C(=O)CN1CC(C)OC(C)C1)CC3 (stereo not given)	0	0	1.12e-08M	0	0	0
O=C1c2ccccc2C(=O)c2c1ccc(N1C(=O)c3ccccc3C1=O)c2-c1c(N2C(=O)c3ccccc3C2=O)ccc2c1C(=O)c1ccccc1C2=O	0	0	0	0	0	0
CCCn1c(=NC(=O)c2ccco2)c(C(=O)OCC)cc2c(=O)n3ccccc3nc21	0	0	0	0	0	0
COC(=O)[C@](C)(N)Cc1ccc(O)cc1	0	0	?	0	0	0
CN1C2C=C3C(C#N)=C(N)C(C#N)(C#N)[C@@H](c4ccsc4)[C@@H]3C1CC2 (stereo not given in full)	0	0	0	?	0	0
CCCN1C[C@@H](CSC)C[C@H]2c3cccc4[nH]cc(c34)C[C@@H]21	0	0	?	?	0	0
O=c1oc2c(CN3CCOCC3)c(O)ccc2c2c1CCC2	0	0	0	0	0	0
CCOC(=O)N1CC=C2C(C#N)=C(N)C(C#N)(C#N)[C@H](c3ccsc3)[C@H]2C1	0	0	?	?	0	0
CCN1C(=S)SC(=O)C1=C1C=C(C)OC(C)=C1	0	?	1.72e-07M	?	0	0
N#CC1=C(N)N(c2ccccc2)C2=C(C(=O)CCC2)C1c1ccsc1 (stereo not given)	0	0	0	0	0	0
CCS(=O)(=O)CCSc1nc(C)cc(C)c1C#N	0	0	0	0	0	0
O=c1oc2c3c4c(cc2c(C(F)(F)F)c1CCN1CCOCC1)CCCN4CCC3	0	?	4.61e-08M	?	0	0
CN(C)CCOC(=O)c1ccc(N)cc1	0	0	0	0	0	0
CN(C)C=Nc1c(Br)cc(Br)c2nonc12	0	?	3.91e-08M	?	?	?
CN(C)c1ccc(N/C=C/C(=O)c2ccccc2)cc1	0	0	1.4e-08M	0	0	0
O=C(O)C1Sc2[nH]c(=O)sc2C2c3cc(Cl)ccc3OC(=O)C12 (stereo not given)	0	0	0	0	0	0
CN(C)c1ccc(NC(=O)CCCc2ccccc2)cc1	0	0	?	?	0	0
CNc1ncnc2c1ncn2[C@H]1C[C@@H](OP(=O)(O)O)[C@H](COP(=O)(O)O)O1	0	0	?	0	0	0
Cc1[nH]c(C)c(CN(C)C)c1CN(C)C	0	0	?	0	0	0
SMILES	A647 autofl	A488 autofl	Fluorescein autfl	Texas Red fluor	Resorufin fluor	Rhodamine fluor
O=C(O)c1cc2cc(Cc3cccnc3)ccc2o1	0	0	0	0	0	0
CC(C)n1c(=NC(=O)c2ccco2)c(C#N)cc2c(=O)n3ccccc3cc21	0	0	1.14e-08M	?	0	0
Cc1cc(C)c2c(SCc3ccc(Cl)cc3Cl)nc(N)nc2n1	0	0	?	0	0	0
C=C(CO)[C@H]1Cc2c(ccc3c(=O)c4c(oc23)COc2cc(OC)c(OC)cc2-4)O1	0	0	?	0	0	0
N#CC1=C(N)N2C(=C(C#N)C1c1ccccc1)Sc1ccccc12 (stereo not given)	0	?	4.2e-08M	0	0	0
CN(C)c1ccc(/C=C/c2cc[n+]([O-])cc2)cc1	0	1.51e-08M	2.85e-07M	?	0	0
CCN1CC=C2C(C#N)=C(N)C(C#N)(C#N)[C@H](c3cccc(OC)c3OC)[C@H]2C1	0	?	9.6e-08M	0	0	0
COc1ccc2c(c1)[n+]([O-])c(/C(C)=N/NC(N)=S)c(C)[n+]2[O-]	0	0	?	?	0	0
CCOc1ccccc1C1C(C#N)=C(N)SC(N)=C1C#N	0	0	1.3e-08M	0	0	0
CN1CCC2(CC1)C1CN(C)CC=C1C(C#N)=C(N)C2(C#N)C#N (stereo not given)	0	?	6e-08M	0	0	0
COc1ccc(CCN(C)CCC[C@@](C#N)(c2cc(OC)c(OC)c(OC)c2)C(C)C)cc1OC	0	0	?	0	0	0
COc1cccc(C2C3CN(C)CC=C3C(C#N)=C(N)C2(C#N)C#N)c1OC (stereo not given)	0	?	5.2e-08M	0	0	0
CC1CCCN(c2nc3ccccc3nc2C(C#N)C(=O)OC2CCCCC2)C1 (stereo not given)	0	0	1.42e-08M	?	0	0
O=C(c1csnn1)N1CCC2(CCCN(C(c3ccccc3)c3ccccc3)C2)CC1	0	0	0	0	0	0
CCOC(=O)N1CC=C2C(C#N)=C(N)C(C#N)(C#N)[C@H](c3ccc(OC(C)C)c(OCC)c3)[C@H]2C1	0	0	0	0	0	0
COc1cc([C@@H]2[C@H]3CN(C)CC=C3C(C#N)=C(N)C2(C#N)C#N)cc2c1OCO2	0	0	1.1e-08M	0	0	0
CN1CC=C2C(C#N)=C(N)C(C#N)(C#N)C(CCc3ccccc3)C2C1 (stereo not given)	0	?	4.3e-08M	?	0	0
Nc1c(C(=O)Nc2ccccc2)sc2nc(-c3ccco3)ccc12	0	0	1.6e-08M	?	0	0
O=C(NC1CCCC1)C(c1ccsc1)N(Cc1ccco1)C(=O)Cc1cccs1 (stereo not given)	0	0	1.1e-08M	0	0	0
O=S(=O)(CCn1cccc1)CCn1cccc1	0	0	1.01e-08M	0	0	0
CCCOc1ccc(N)cc1N	0	0	1.9e-08M	0	0	0
Cc1nn(-c2ccccc2)c(Cl)c1C1C(C#N)=C(N)OC2=C1C(=O)CCC2 (stereo not given)	0	0	?	0	0	0
